Data: PubChem BioAssay (Tox21)
“And” between values parts separate entries of the source, which are not always exact repeats. Identical values can stand only once. Records with an inconclusive call do not appear. Entries that show only a call come without a potency. Some structures have more than one record in an assay (separate samples or runs), and their calls can disagree. The source made the active and inactive calls. Unless noted, calls come from the whole dose curve; as a rule, active = well fitted curve in the direction sought with a large enough effect in the repeat runs; inconclusive = weak or mixed curves; inactive = no such curve, though single readings can be large; an effect the other way counts as inactive or inconclusive.

Tests used:
[1] = qHTS assay to identify small molecule antagonists of the glucocorticoid receptor (GR) signaling pathway - cell viability counter screen (AID 720693); note: nearly all actives have a fitted effect of over 55% in size
[2] = qHTS assay for identifying genotoxic compounds that show differential cytotoxicity against isogenic chicken DT40 cell lines with known DNA damage response pathways - wild type cell line (AID 743012); note: nearly all actives have a fitted effect of over 60% in size; note: potency is the fitted concentration of half-maximal effect
Outline: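 Wild-type DT40 cells (300/well) exposed to compounds for 40 hours at 37 C/5% CO2. Viability read by CellTiter-Glo luminescence after 30 min at room temperature.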

[3] = qHTS assay for identifying genotoxic compounds that show differential cytotoxicity against isogenic chicken DT40 cell lines with known DNA damage response pathways - Rev3 mutant cell line (AID 743014); note: nearly all actives have a fitted effect of over 55% in size; note: potency is the fitted concentration of half-maximal effect
[4] = qHTS assay for identifying genotoxic compounds that show differential cytotoxicity against isogenic chicken DT40 cell lines with known DNA damage response pathways - Rad54/Ku70 mutant cell line (AID 743015); note: nearly all actives have a fitted effect of over 60% in size; note: potency is the fitted concentration of half-maximal effect
[5] = biological target: Androgen receptor (Homo sapiens) (UniProt P10275); test: qHTS assay to identify small molecule antagonists of the androgen receptor (AR) signaling pathway (AID 743035; active = well fitted inhibition curve with a large enough effect in the signal ratio in the repeat runs, not every such curve was filed as active; the % refers to the signal ratio; note: potency is the fitted concentration of half-maximal effect)
Sequence of Androgen receptor (Homo sapiens) (P10275 whole entry, looked up): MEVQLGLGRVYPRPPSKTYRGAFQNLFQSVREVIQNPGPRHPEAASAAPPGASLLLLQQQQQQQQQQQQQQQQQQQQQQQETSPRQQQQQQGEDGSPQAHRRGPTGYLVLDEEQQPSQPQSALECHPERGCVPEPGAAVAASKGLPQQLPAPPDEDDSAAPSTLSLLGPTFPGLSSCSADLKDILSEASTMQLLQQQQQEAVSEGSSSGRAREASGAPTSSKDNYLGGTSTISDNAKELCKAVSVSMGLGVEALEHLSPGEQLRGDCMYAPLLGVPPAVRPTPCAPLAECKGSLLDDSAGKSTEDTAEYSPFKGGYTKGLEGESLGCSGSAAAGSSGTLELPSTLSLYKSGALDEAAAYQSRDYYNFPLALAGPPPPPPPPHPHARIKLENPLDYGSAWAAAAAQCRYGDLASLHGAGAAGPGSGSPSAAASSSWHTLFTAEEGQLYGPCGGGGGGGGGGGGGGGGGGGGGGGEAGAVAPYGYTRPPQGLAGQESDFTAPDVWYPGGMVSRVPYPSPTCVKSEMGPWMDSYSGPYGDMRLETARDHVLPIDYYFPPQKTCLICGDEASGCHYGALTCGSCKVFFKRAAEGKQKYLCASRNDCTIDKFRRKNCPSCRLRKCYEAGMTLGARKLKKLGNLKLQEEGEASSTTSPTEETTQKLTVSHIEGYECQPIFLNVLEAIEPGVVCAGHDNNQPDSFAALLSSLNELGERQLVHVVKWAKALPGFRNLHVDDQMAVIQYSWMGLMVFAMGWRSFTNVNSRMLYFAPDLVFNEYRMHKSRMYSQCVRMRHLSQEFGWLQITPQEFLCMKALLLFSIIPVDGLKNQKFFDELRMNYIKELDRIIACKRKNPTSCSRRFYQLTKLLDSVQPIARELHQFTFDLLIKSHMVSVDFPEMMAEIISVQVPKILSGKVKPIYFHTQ
Outline: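 HEK293 cells stably carrying UAS-beta-lactamase reporter, 2,000/well, given compounds plus R1881 agonist and incubated 16 h at 37C. LiveBLAzer B/G FRET substrate then added for 2 h at room temperature before fluorescence reading.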

[6] = biological target: Androgen receptor (Homo sapiens) (UniProt P10275); test: qHTS assay to identify small molecule agonists of the androgen receptor (AR) signaling pathway using the MDA cell line (AID 743040; note: nearly all actives have a fitted effect of over 20% in size)
Outline: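 MDA-kb2 breast carcinoma cells carrying MMTV-luciferase (responsive to AR and GR), plated 5 h then treated 16 h with compounds at 37C, 0% CO2. Read-out was ONE-Glo luminescence after 30 min at room temperature.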

[7] = qHTS assay to identify small molecule antagonists of the androgen receptor (AR) signaling pathway using the MDA cell line - cell viability counter screen (AID 743041; note: nearly all actives have a fitted effect of over 45% in size; note: potency is the fitted concentration of half-maximal effect)
Outline: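 MDA-kb2 AR-luc cells (MMTV-luciferase, AR/GR responsive) treated with compounds plus R1881 agonist for 16 h at 37C. CellTiter-Fluor added at 15.5 h; fluorescence read after 30 min in the same wells.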

[8] = biological target: Androgen receptor (Homo sapiens) (UniProt P10275); test: qHTS assay to identify small molecule antagonists of the androgen receptor (AR) signaling pathway using the MDA cell line (AID 743042; note: nearly all actives have a fitted effect of over 55% in size; note: potency is the fitted concentration of half-maximal effect)
Outline: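 MDA-kb2 breast carcinoma cells carrying MMTV-luciferase (AR/GR responsive) were co-treated with compounds and the agonist R1881 for 16 h at 37C. Inhibition read as ONE-Glo luminescence; CellTiter-Fluor fluorescence measured in parallel for cytotoxicity.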

[9] = qHTS assay to identify small molecule antagonists of the androgen receptor (AR) signaling pathway - cell viability counter screen (AID 743033; note: nearly all actives have a fitted effect of over 45% in size)
[10] = biological target: Androgen receptor (Homo sapiens) (UniProt P10275); test: qHTS assay to identify small molecule agonists of the androgen receptor (AR) signaling pathway (AID 743036; active = well fitted activation curve with a large enough effect in the signal ratio in the repeat runs, with a control signal flat, not every such curve was filed as active; the % refers to the signal ratio)
Outline: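 Fluorescence from a beta-lactamase FRET substrate served as read-out in AR-UAS-bla GripTite HEK293 cells. Cells were treated with DMSO-dissolved compounds for 16 h at 37C, then with LiveBLAzer B/G substrate for 2 h at room temperature.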

Structure (SMILES) | Potency [1] | Potency [2] | Potency [3] | Potency [4] | Potency [5] | outcome [6] | Potency [7] | Potency [8] | Potency [9] | outcome [10]
O=C1Cc2ccccc2N1c1c(Cl)cccc1Cl | inactive | 24.3 µM (active) | 34.4 µM (active) | 27.3 µM (active) | 54.9 µM (active) | inactive | inactive | 61.1 µM (active) | – | –
CC1=C(Br)C(=O)C(Br)=C/C1=C(/c1ccccc1S(=O)(=O)O)c1cc(Br)c(O)c(Br)c1C | inactive | 20.8 µM (active) | 20.8 µM (active) | 20.8 µM (active) | – | – | 41.5 µM (active) | – | – | –
CCCCCCCCCCC(=O)O | inactive | inactive | inactive | inactive | – | – | inactive | – | inactive | –
Nc1nnc(-c2ccc([N+](=O)[O-])o2)o1 | inactive | 24.3 µM (active) | 19.3 µM (active) | 19.3 µM (active) | – | – | 61.1 µM (active) | – | – | –
O=C(O)C[C@H](NC(=O)OCc1ccccc1)C(=O)O | inactive | inactive | inactive | inactive | – | – | inactive | – | inactive | –
CCC=CC#N | inactive | inactive | inactive | inactive | – | – | inactive | – | inactive | –
O=C1c2ccccc2C(=O)c2c(O)c(O)cc(O)c21 | inactive | inactive | – | 48.6 µM (active) | – | inactive | – | inactive | inactive | –
O=C1C(=O)c2ccccc2C(O)=C1C1CCC(c2ccc(Cl)cc2)CC1 (stereo unspecified) | inactive | 5.07 µM (active) | inactive | – | – | – | inactive | – | inactive | –
CCOc1ccccc1O[C@H](c1ccccc1)[C@H]1CNCCO1 | inactive | 29.8 µM (active) | 26.6 µM (active) | 13.3 µM (active) | – | – | inactive | – | inactive | –
CC(C)COCC(CN(Cc1ccccc1)c1ccccc1)N1CCCC1 (stereo unspecified) | inactive | 5.31 µM (active) | 8.41 µM (active) | 7.5 µM (active) | – | – | inactive | – | inactive | –
CC(C)(O)c1ccc(CNC(=O)c2cccnc2Oc2ccc3nonc3c2)cc1 | inactive | 61.1 µM (active) | 68.6 µM (active) | 61.1 µM (active) | – | – | inactive | – | – | –
COc1ncnc(NS(=O)(=O)c2ccc(N)cc2)c1OC | inactive | inactive | inactive | inactive | – | – | inactive | – | inactive | –
COc1ccccc1Oc1c(NS(=O)(=O)c2ccc(C(C)(C)C)cc2)nc(-c2ncccn2)nc1OCCO | inactive | inactive | inactive | inactive | – | – | inactive | – | inactive | –
O=C(O)c1cccc(-c2noc(-c3ccccc3F)n2)c1 | inactive | inactive | inactive | inactive | – | – | inactive | – | inactive | –
O=C1c2ccccc2C(=O)C1c1ccc(Br)cc1 | inactive | inactive | – | inactive | inactive | inactive | inactive | inactive | inactive | –
O=[N+]([O-])c1ccc(O/N=C/c2cc(Br)c(O)c(Br)c2)c([N+](=O)[O-])c1 | inactive | inactive | inactive | inactive | – | – | inactive | – | – | –
C=Cc1ccc(S(=O)(=O)O)cc1 | inactive | inactive and 30.6 µM (active) | inactive and 38.6 µM (active) | inactive and 2.17 µM (active) | – | – | inactive | – | inactive | –
CC(O)c1ccccc1 (stereo unspecified) | inactive | inactive | – | inactive | – | – | – | – | inactive | –
CN1CC(=O)N2[C@H](c3ccc4c(c3)OCO4)c3[nH]c4ccccc4c3C[C@@H]2C1=O | inactive | inactive | inactive | inactive | – | – | inactive | – | inactive | –
CCC(C)COC(=O)CC(C)C (stereo unspecified) | inactive | 68.6 µM (active) | 61.1 µM (active) | 61.1 µM (active) | – | – | inactive | – | – | –
CC/C=C1/OC(=O)c2ccccc21 | inactive | inactive | – | inactive | inactive | inactive | inactive | inactive | inactive | inactive
CCOC(=O)C1=C(C)NC(C)=C(C(=O)OC)C1c1cccc(Cl)c1Cl (stereo unspecified) | inactive | 23.7 µM (active) | – | – | – | – | inactive | – | inactive | –
OCCOCC#CCOCCO | inactive | inactive | – | inactive | – | – | inactive | – | inactive | –
N#CCCN(CCO)CCO | inactive | inactive | – | inactive | – | – | inactive | – | inactive | –
Cc1ccco1 | inactive | inactive | – | inactive | – | – | inactive | – | inactive | –
CC1=C(CC=O)C(C)(C)CCC1 | inactive | 54.5 µM (active) | – | 24.3 µM (active) | – | – | inactive | – | inactive | –
C[C@@H](CN(C)C)CN1c2ccccc2Sc2ccccc21 | inactive | 11.4 µM (active) | – | 11.4 µM (active) | – | – | inactive | – | – | –
CC[C@]1(O)C[C@H]2CN(CCc3c([nH]c4ccccc34)[C@@](C(=O)OC)(c3cc4c(cc3OC)N(C=O)[C@H]3[C@@](O)(C(=O)OC)[C@H](OC(C)=O)[C@]5(CC)C=CCN6CC[C@]43[C@@H]65)C2)C1 | inactive | – | 0.0053 µM (active) | 0.0106 µM (active) | 0.0338 µM (active) | inactive | inactive | inactive | inactive | –
N#[N+]c1ccc2c(S(=O)(=O)[O-])cccc2c1O | inactive | – | inactive | inactive | – | – | inactive | – | inactive | –
O=C(O)c1ccc(OCCCOc2ccc(C(=O)O)cc2)cc1 | inactive | inactive | – | inactive | – | – | inactive | – | inactive | –
